In the library only some 3.4% were active in any assay of this set; here they are far more common.
Mcl1-Bid inh: Mcl-1/Bid interaction inhibition | inhibition, % at 21.7 µM | AID 1021 | TR-FRET Mcl-1/Bid-Dy647 peptide binding, 1536-well | Q07820 | actives 0.97% (n = 220,000);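 active = compounds that cut the binding signal by more than half at the single screening dose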;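 note: His-tagged Mcl-1 with europium anti-His antibody binding Bid BH3 peptide; 0% = Mcl-1 plus peptide wells and 100% = peptide-only wells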
Calpain2 inh: blocks pig calpain II enzyme activity | actives 0.37% (n = 220,000) | inhibition, % at 16 µM | AID 1236 | purified calpain II, fluorogenic peptide substrate, 30 min;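 active = inhibition above about 50%, limit read from the data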
p47phox inh: blocks human p47phox regulatory protein of NADPH oxidases. P14598. p47phox/p22phox peptide binding, fluorescence polarization, 2 h. inhibition, % at 24.7 µM. actives 0.53% (n = 220,000);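 active = inhibition above about 30%, limit read from the data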;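 note: 0% = p47phox with labelled peptide and 100% = labelled peptide alone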
Target sequence (P14598 whole entry, looked up): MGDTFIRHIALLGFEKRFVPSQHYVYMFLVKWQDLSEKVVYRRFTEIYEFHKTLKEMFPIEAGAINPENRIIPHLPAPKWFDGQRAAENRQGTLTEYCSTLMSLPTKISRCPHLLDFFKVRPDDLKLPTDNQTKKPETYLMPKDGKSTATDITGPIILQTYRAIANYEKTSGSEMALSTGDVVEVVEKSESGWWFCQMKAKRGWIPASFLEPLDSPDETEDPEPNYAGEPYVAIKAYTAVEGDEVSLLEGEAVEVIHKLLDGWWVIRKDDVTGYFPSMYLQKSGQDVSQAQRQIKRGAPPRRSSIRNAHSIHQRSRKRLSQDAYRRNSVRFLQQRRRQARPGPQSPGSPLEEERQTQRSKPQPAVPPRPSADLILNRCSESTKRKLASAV
Mcl1-Noxa inh: Mcl-1/Noxa interaction inhibition | Q07820 | TR-FRET Mcl-1/Noxa peptide binding, 2 h | inhibition, % at 21.7 µM | actives 1.5% (n = 220,000);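 active = compounds that cut the protein-peptide binding signal by more than 50% relative to plate controls in a single-dose test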;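 note: His-tagged Mcl-1 with rhodamine Noxa BH3 peptide and terbium anti-His antibody; 0% = Mcl-1 plus Noxa peptide wells and 100% = peptide-only wells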
14-3-3 Bad inh: disrupts binding of bovine 14-3-3 zeta to phospho-Bad peptide; P63103; TR-FRET 14-3-3zeta/Dy647-pBad peptide displacement, 1 h; inhibition, % at 21.7 µM; actives 0.71% (n = 220,000); AID 781;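 active = inhibition above about 70%, limit read from the data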;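 note: 0% = full 14-3-3 plus peptide FRET controls and 100% = background without 14-3-3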
Mcl-1 Bim block: disrupts Bim peptide binding to human Mcl-1 | Q07820 | Bead-based flow cytometry, Bim peptide-Mcl-1 binding | inhibition, % at 10 µM | actives 0.1% (n = 190,000) | AID 1009; in the data active = inhibition above about 40%;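 note: 0% = no compound tracer wells and 100% = peptide blocker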
* marks the source's active call; other numbers are inactive results; . = not tested or not shown; + = active, no number.

SMILES	Mcl1-Bid inh	Calpain2 inh	p47phox inh	Mcl1-Noxa inh	14-3-3 Bad inh	Mcl-1 Bim block
Cn1c(SCC(=O)NCc2cccs2)nnc1-c1ccc(O)cc1	-18	-23	0	8	1	0
CC(C)(C)c1c(Cl)c(O)c(-c2ccccc2)c(=O)n1-c1ccccc1	86*	8	12	36	80*	-2
COc1ccc(S(=O)(=O)CC2(O)CCN(C(=O)CC(C)C)CC2)cc1	-5	-11	1	0	-4	0
CCOc1ncccc1C(=O)N1CCN(c2cc(Cl)ccc2C)CC1	-31	-1	-5	8	-10	0
COc1ccc(/C=N/NC(=O)c2ccc3nc[nH]c3c2)cc1	-10	17	0	-13	-3	.
O=C(O)c1nn(CCSc2ccccc2F)c(=O)c2ccccc12	1	12	-9	22	-1	.
Cc1cc(=O)oc(C)c1C(=O)Nc1ccc(N(C)C)cc1	-67	-45	0	-4	-9	.
CC(C)CNc1nc(Oc2ccc(=O)[nH]n2)nc(N(C)C)n1	-29	-37	+	-8	91*	-3
Cc1ccc(C2=C(c3ccc([N+](=O)[O-])cc3)C(=O)OC2)cc1C	9	-3	-80	-15	10	0
Cc1[nH]c2ccccc2c1C(=O)CSc1n[nH]c(N)n1	-6	7	-2	12	-2	2
O=C(N/N=C/c1cccc(OCC(=O)N2CCCC2)c1)C(=O)Nc1ccccc1F	-8	10	0	0	-9	-3
CC(=O)c1csc(Nc2ccccc2Cl)n1	-3	-6	0	-14	90*	.
COc1cc(/C=N/NC(N)=O)cc([N+](=O)[O-])c1O	-11	18	0	52*	12	5
Cc1[nH]c2ccccc2c1C(c1ccccn1)N1CCC(C(N)=O)CC1 (stereo unspecified)	17	8	14	57*	4	-1
Cc1cc(-c2nnc(CCC(=O)N3CCN(Cc4cccnc4)CC3)o2)c(C)o1	-35	-9	133*	11	-7	0
Cc1ccc(CNC(=O)c2ccc3c(=O)[nH]c4c(C(=O)NCC5CCCO5)sc(=S)n4c3c2)cc1 (stereo unspecified)	17	46	-36	74*	0	0
On1nnc2cc(C(F)(F)F)ccc21	-15	-24	-5	0	-4	0
COC(=O)c1ccc(NC(=O)CN2CCN(c3ccccn3)CC2)cc1	-7	30	-8	-1	-7	0
Nc1c(O)ccc2c1C(=O)c1ccccc1C2=O	-23	2	80*	78*	-52	0
NC(=O)CSc1nnc2ccc(-c3ccc(F)cc3)nn12	-20	-114	6	-15	-9	0
O=C1C=C(Nc2ccccc2)C(=O)c2ccccc21	38	57*	6	17	-12	32
CN=C(Nc1ccc(Br)cc1)SC1CC(=O)N(c2ccc(OC)cc2)C1=O (stereo unspecified)	-5	-13	-5	2	-4	-4
COc1ccccc1NC(=O)CSc1nnnn1-c1ccc2c(c1)OCO2	99*	25	9	0	4	-2
N#Cc1ccsc1NC(=O)CSc1nnnn1-c1ccc(O)cc1	-17	5	.	66*	-1	-1
COc1ccc(CN2CCSCC2)cc1O	-7	-17	5	18	76*	-1
SMILES	Mcl1-Bid inh	Calpain2 inh	p47phox inh	Mcl1-Noxa inh	14-3-3 Bad inh	Mcl-1 Bim block
O=C(O)c1cnn2c(C(F)(F)F)cc(-c3ccco3)nc12	79*	-52	1	39	55	1
O=C(O/N=C1\CCS(=O)(=O)c2sccc21)c1ccc(F)cc1	-27	60*	-9	-12	-9	0
Clc1ccccc1CN1CCc2sccc2C1	88*	23	-8	16	-1	-3
COC(=O)c1nnn(Cc2ccccc2)c1N	-3	14	3	22	7	-2
Cc1cc2nc(-c3ccc(SCC(=O)N4CCOCC4)nc3)[nH]c2cc1C	-2	-351	-17	15	4	2
O=C(Nc1cccc(-c2nnc(-c3ccco3)o2)c1)c1ccccc1	5	79*	-17	-5	8	15
OCCN1CCN(CCCN2c3ccccc3Sc3ccc(C(F)(F)F)cc32)CC1	36	-42	3	50	18	-3
C/C(=N\Nc1cc(C)nc(-c2ccccc2O)n1)c1ccccc1	-23	-24	-3	5	0	3
C/C(=N\NC(=O)c1c(Cl)cnn1C)c1ccc(NC(=O)c2ccncc2)cc1	-32	-11	-7	2	6	-4
Cc1cccc(C)c1NC(=O)COC(=O)Cc1ccsc1	5	26	-2	3	-4	0
COc1cccc(OC)c1-c1nn2c(-c3cc(-c4ccccc4)n[nH]3)nnc2s1	-35	85*	54*	-34	-31	.
C=CCNC(C(=O)Nc1cccc(OC)c1)c1ccccc1 (stereo unspecified)	-14	-19	-15	-3	-8	1
COc1ccc(Cl)cc1C(=O)Nc1ccccc1N1CCN(C)CC1	-8	-25	-5	56*	1	0
COc1ccc(NC2=NCCC(=O)N2Cc2cccs2)cc1	0	15	5	19	13	1
CCCn1nc(C(=O)OCC(=O)NC(C)c2ccccc2)c2ccccc2c1=O (stereo unspecified)	-20	-18	9	-1	-9	0
C=CCC1(N(C(C)=O)c2ccccc2)CCCCC1	-5	31	5	-4	-1	1
Cc1ccc(-c2nnc(Cc3ccc(Cl)cc3)o2)cc1	-6	30	-4	-21	3	40*
O=C(Nc1cccnc1)c1cc2c(ccc3ccccc32)o1	26	-20	-13	36	77*	0
COc1ccccc1N1CCN(C2CCN(C(=O)c3cccs3)CC2)CC1	58*	-12	-1	8	54	1
O=C(CSc1nc2ccccc2s1)NC(=O)NCc1ccco1	-25	-41	-12	54*	12	-2
COc1ccc(C2SCC(=O)N2CCCN(C)C)cc1 (stereo unspecified)	91*	-6	-4	6	-1	-1
CC1=C(C(=O)OC(C)C)C(c2ccccc2Cl)CC(=O)N1 (stereo unspecified)	-4	-26	0	-7	80*	-1
